Screening results deposited in PubChem by Broad Institute.
EBV LMP1 NFkB – inhibitors of Epstein-Barr LMP1-induced NF-kappaB reporter; LMP1-induced NF-kappaB luciferase reporter cells, luminescence; inhibition, % at 12.5 µM; 350,000 compounds, 0.69% hits; in the data active = inhibition above about 41%;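 also: 0% = neutral control wells and 100% = reference inhibitor control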
PAX8 reporter – PAX8 transcriptional activity inhibition | RMG-I TPO-luciferase reporter, SteadyGlo, 24 h | inhibition, % at 12.6 µM | 360,000 compounds, 1.2% hits | AID 652154;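 active = mean replicate inhibition at least 60% with every replicate also reaching 60%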;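 also: luciferase light reporting Pax8 driven TPO promoter activity; plate controls were median of neutral control wells for no effect and mitoxantrone controls for full effect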
LGR2 antag – Drosophila LGR2 receptor signaling inhibition; HEK293 LGR2, CRE-luciferase, bursicon-stimulated, 4 h; inhibition, % at 9.99 µM; 380,000 compounds, 0.35% hits; AID 720647;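 active = drop in luminescence signal, shown as inhibition above about 50% in the replicate tests, limit read from the data, passing the limit was not always enough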;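 also: agonist challenge used bursicon conditioned medium at about half maximal strength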
EWS-Fli block – blocks EWS/Fli oncoprotein-driven transcription; A673 NR0B1-luciferase reporter, viability-normalised; inhibition, % at 12.6 µM; 350,000 compounds, 0.67% hits; AID 651661;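 active = mean inhibition of at least 50% after viability correction, with every replicate also passing that limit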;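 also: firefly luciferase signal divided by Alamar Blue viability fluorescence both relative to DMSO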
TRPM1 prom inh – reduces MITF-dependent TRPM1 promoter luciferase signal; SK-MEL-5 TRPM1 promoter luciferase, 24 h; inhibition, % at 12.5 µM; 330,000 compounds, 0.83% hits; AID 488899;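 active = mean inhibition across replicates of 60% or more, whatever share of single replicates reaches that level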
Shn3 3UTR inh – inhibitors of Schnurri-3 3'UTR reporter in osteoblasts; Clone20 osteoblast Shn3 3'UTR firefly luciferase, 24 h; 360,000 compounds, 0.52% hits; inhibition, % at 12.5 µM;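 active = mean inhibition of at least 75% with every replicate also reaching 75%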;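 also: 0% = median of neutral control wells and 100% = pilot-screen positive control compound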
The depositor's hits bear a star; . = not tested or not shown. Rows were chosen to be rich in hits. Some 2.2% of all compounds tested hit in one or more screens of this group.

SMILES | EBV LMP1 NFkB | PAX8 reporter | LGR2 antag | EWS-Fli block | TRPM1 prom inh | Shn3 3UTR inh
O=C(OCn1ncc(Cl)c(Cl)c1=O)c1ccc(C(F)(F)F)cc1 | -32 | . | 8 | . | 53 | 95*
COC(=O)[C@@H]1[C@@H](CO)[C@@H]2Cn3c(ccc(-c4ccccc4OC)c3=O)[C@@H]2N1C(=O)c1cccnc1 | . | -3 | 1 | 1 | . | .
Cc1ccc(S(=O)(=O)N(C)C[C@H]2Oc3c(NC(=O)Nc4ccc(F)cc4)cccc3C(=O)N([C@@H](C)CO)C[C@@H]2C)cc1 | . | -1 | -1 | 5 | . | .
Oc1ccc(CNc2ccccc2F)c2cccnc12 | 8 | 87* | 36 | -2 | 65* | 75
O=C(COc1ccccc1)NNc1nc2c(F)cc(F)cc2s1 | 4 | 22 | 16 | -2 | 0 | -7
Cc1ccsc1/C=C/c1ccc2ccccc2n1 | 70* | . | . | . | 14 | 8
COc1cccc(-c2ccc3c(c2)[C@H]2[C@H](CCN2C(=O)C2CCOCC2)[C@@H](CO)N3)c1 | . | 12 | -8 | 4 | . | .
CCCCNS(=O)(=O)c1ccc(NC(=O)C(Sc2ccccc2)c2ccccc2)cc1 (stereo unspecified) | -1 | 72* | 13 | . | 1 | 51
C[C@H]1CN([C@@H](C)CO)C(=O)c2cc(NC(=O)C3CCCCC3)ccc2O[C@H]1CN(C)C | . | -20 | 12 | -13 | . | .
COc1ccc(-n2nc3c(N4CCC(C(=O)NCc5ccccc5C)CC4)nnc(C)c3c2C)cc1 | -5 | . | . | . | 85* | 24
Cc1cc(/C=N/n2cnnc2)c(C)n1-c1ccc(OCc2ccc(Cl)cc2Cl)cc1 | 31 | . | . | . | 92* | 98*
C[C@@H]1CCCCO[C@H](CN(C)C(=O)Nc2ccc3c(c2)OCO3)[C@@H](C)CN([C@@H](C)CO)C(=O)c2cc(NC(=O)c3ccncc3)ccc2O1 | . | . | -10 | -14 | . | .
CCCC(=O)NC(c1cccc([N+](=O)[O-])c1)c1ccc2cccnc2c1O (stereo unspecified) | 68* | 78* | 41 | 11 | . | 87*
Cc1ccn2cc(-c3ccc(Br)cc3)nc2c1 | 24 | 1 | 59* | 62* | 19 | 36
CC(=C/c1ccccc1)/C=N/n1c(-c2ccncc2)n[nH]c1=S | 56* | -41 | 17 | 0 | -30 | 3
